Source: PubChem BioAssay (NCI)
This is part of a sample that, as a whole, favours compounds with a hit. Of some 79,000 tested, about 15% had one in any assay. Unmarked numbers belong to inactive results. The source made the active and inactive calls. Rule as the data show it: active = growth inhibition above about 70%; inactive = the rest.

Experiment: NCI Yeast Anticancer Drug Screen. Data for the rad50 strain (AID 155);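 also: 0% = growth of vehicle-only cultures of the same strain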
Conditions: S. cerevisiae rad50 strain growth inhibition; at 11.0 µM; active compounds read high
Method in brief: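 Vehicle-treated cultures provide the reference for the growth inhibition reported for compound-exposed, repair-deficient yeast.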
In the case of `Cc1cccc2c(C(O)CBr)cc(-c3ccc(Cl)cc3)nc12` (stereo not given), the growth inhibition is reported as 98% (active). Compound `CN(C)C[C@H]1CC[C@@H](CN(C)C)C1=O` has a growth inhibition of 22%. In the case of `CC1=C(SCCO)C(=O)c2ccccc2C1=O`, the growth inhibition is reported as -8%. For `COC(=O)CCNc1c2ccccc2nc2cccc([N+](=O)[O-])c12`, the growth inhibition was 96% (active). For `CC(/C=C/c1ccc2c(c1)OCO2)[N+](=O)[O-]` (stereo not given), the growth inhibition was 99% (active). In the case of `COC(=O)C1=C(C)NC(C)=C(C(=O)OCCCN2CCC(c3ccccc3)(c3ccccc3)CC2)C1c1cccc([N+](=O)[O-])c1` (stereo not given), the growth inhibition is reported as 97% (active). In the case of `CCOC(=O)c1cnc2c(C(F)(F)F)cccc2c1N=[N+]=[N-]`, the growth inhibition is reported as 20%. For `O=[N+]([O-])c1cc2no[n+]([O-])c2cc1N1CCCCC1`, the growth inhibition was 93% (active). For `COC(=O)c1ccc(NCC2=CC(=O)C=CC2=O)cc1O`, the growth inhibition was 75% (active). In the case of `CCCCCCCCNC(=O)C1=C(C)NC(C)=C(C(=O)NCCCCCCCC)C1`, the growth inhibition is reported as -17%. In the case of `S=C(Nc1ccc(Cl)c(Cl)c1)SCc1ccc2c(c1)OCO2`, the growth inhibition is reported as 99% (active). Compound `O=S(=O)(CCCl)c1ccccc1Cl` has a growth inhibition of 65%. With `Nc1ccccc1CC(O)C(=O)O` (stereo not given) the growth inhibition was 27%. `CN(C)c1ccc(Sc2ccc3nc(N)nc(N)c3c2)cc1` gave a growth inhibition of 8%. Work on `CC(C)C1=CCC2C(=C1)CCC1C(C)(C(=O)O)CCCC21C` (stereo not given) (tested in a mixture with another compound) yielded a growth inhibition of 16%. For `Cc1ccc(S(=O)(=O)Oc2cc(Cl)c(Cl)cc2Cl)cc1`, the growth inhibition was 11%. `CSC(=S)Nc1cc(C)ccn1` gave a growth inhibition of 64%. For `CC(C)c1cc(C(C)C)c(O)c(C([O-])[O-])c1.CC(C)c1cc(C(C)C)c(O)c(C([O-])[O-])c1.CC(C)c1cc(C(C)C)c(O)c(C([OH2+])[OH2+])c1.CC(C)c1cc(C(C)C)c(O)c(C([OH2+])[OH2+])c1.[Cu+2].[Cu+2].[OH3+].[OH3+]`, the growth inhibition was 21%. Compound `Cc1cc(I)ccc1N` has a growth inhibition of -13%. Compound `CC(Br)C(=O)c1ccc2cc(Br)c3ccccc3c2c1` (stereo not given) has a growth inhibition of 10%. `O=C(Nc1ccccc1)OCCc1ccc(Cl)c(Cl)c1` showed a growth inhibition of 29%. For `O=Cc1cccc2ccc3ccccc3c12`, the growth inhibition was 12%. With `O=[N+]([O-])CC(SCc1ccccc1)c1ccc2c(c1)OCO2` (stereo not given) the growth inhibition was 94% (active). Work on `CC1(Cl)CC(O)C2(CC1Br)C1(C)OC1C1OC1(Br)C2(C)C` (stereo not given) yielded a growth inhibition of 1%. `Cc1cc(O)cc(O)c1N=Nc1ccc([N+](=O)[O-])cc1` gave a growth inhibition of -1%. With `CCCCCCCCCCCCCC[N+](C)(CC(=O)[O-])Cc1ccccc1` (stereo not given) the growth inhibition was 99% (active). `CC1=NN(c2cccc(Cl)c2)C(=O)C1` gave a growth inhibition of -61%. Compound `CC(=O)OCc1ccc(O)c(C=O)c1` has a growth inhibition of 10%. Compound `Cc1ccc2ccc3cccc4ccc1c2c34` has a growth inhibition of 21%. For `Cc1nc(-[n+]2nc(-c3ccncc3)nn2-c2ccccc2)sc1C`, the growth inhibition was 3%. In the case of `C(CCSC1=NCCN1)CSC1=NCCN1` (tested in a mixture with another compound), the growth inhibition is reported as 83% (active). `CCCCCCCCCCC(=O)Cl` gave a growth inhibition of 2%. `COC1C=COC2(C)Oc3c(C)c(O)c4c(c3C2=O)/C(=N/C2CCC(O)OC2C)C=C(NC(=O)/C(C)=C\C(=O)C2CC2C(O)C(C)C(O)C(C)C(OC(C)=O)C1C)C4=O` (stereo not given) showed a growth inhibition of -2%. `S=c1[nH]nc(Nc2ccc(Cl)cc2)s1` gave a growth inhibition of -10%. Work on `O=C1CSC(/C=C/c2ccccc2)N1c1ccc(-c2ccc(-n3c(-c4ccccc4)nc4ccccc4c3=O)cc2)cc1` (stereo not given) yielded a growth inhibition of 5%. With `O=C1C=CC(=O)N1c1ccc2c(c1)Cc1cc(NC(=O)C(F)(F)F)ccc1-2` the growth inhibition was 41%. Compound `Brc1ccc(-c2cc3c(cc2C2SCCS2)OCO3)cc1` has a growth inhibition of -13%. `Oc1ccc2ccccc2c1C(c1ccc(Cl)cc1)c1c(O)ccc2ccccc12` gave a growth inhibition of 12%. Work on `C[CH2][Sn]([CH2]C)([O]C(=O)C(OC(C)=O)c1ccccc1)[O]C(=O)C(OC(C)=O)c1ccccc1` (stereo not given) yielded a growth inhibition of -2%. `Cc1ccc2ccc(O)cc2c1` showed a growth inhibition of -38%.
